# Screening data deposited in PubChem BioAssay by National Center for Advancing Translational Sciences (NCATS).
# Compounds with a hit are over-represented: about 10% of the library has one in this group of screens.
# GLS inhibitor – inhibitors of human glutaminase (GLS); O94925; GLS enzymatic activity, qHTS titration; AID 624170; hit rate 0.21% among 410,000; Potency, µM (highest dose often 45.5 µM), for inactives: at the highest dose activity change, negative = inhibition, actives largely listed as inhibitors; note: % is set by controls: 0 for no effect and ±100 for the full control effect
#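 hKGA; 45 mM KH2PO4 pH 8.2 + 0.02% Tween-20; cpd via pin tool; 1 mM Gln soln; GluOx/HRP/Amplex Red; RT 30 min; fluor. t0 & final.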
# HP1b binding inh – inhibitors of HP1-beta chromodomain binding to methylated histone tails; hit rate 0.56% among 390,000; AID 540317; Potency, µM (doses to about 114 µM), for inactives: at the highest dose activity change, negative = inhibition, actives largely listed as inhibitors; AlphaScreen HP1-beta / biotin-H3K9me3 peptide binding; P83916; note: nearly all actives have a fitted effect of over 70% in size
#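 Compound inhibition of the preformed complex between 50 nM HP1-beta and 50 nM biotinylated H3K9me3 peptide was read by AlphaScreen. Buffer was PBS pH 7.4 with 0.01% Tween-20. Incubations ran 30 min at room temperature, with 10 ug/mL donor/acceptor beads.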
# JMJD2A Tudor inh – JMJD2A Tudor domain (human) inhibition. AlphaScreen JMJD2A-Tudor / H3K4me3 peptide binding. Potency, µM (top dose mostly 114 µM), without a hit: top-dose activity change, negative = inhibition, actives largely listed as inhibitors. hit rate 4.4% among 390,000. AID 504339; note: % is set by controls: 0 for no effect and ±100 for the full control effect; nearly all actives have a fitted effect of over 50% in size
# L3MBTL1 inh – L3MBTL1 (human) inhibition; AlphaScreen L3MBTL1–H3K9me1 peptide binding; hit rate 0.66% among 230,000; Potency, µM (series often up to 57.1 µM), without a hit: at the highest dose activity, negative = inhibition, hits mostly inhibitors; Q9Y468; note: % is set by controls: 0 for no effect and ±100 for the full control effect; nearly all actives have a fitted effect of over 60% in size
#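 L3MBTL1 50 nM + b-AHA-H3(1-15)K9me1 75 nM, 30 min RT; compound added, 30 min RT; streptavidin donor/Ni-chelate acceptor beads 10 ug/mL each final, 30 min RT dark; AlphaScreen read.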
# BAZ2B block – blocks human BAZ2B. Q9UIF8. AlphaScreen BAZ2B-H3K14Ac peptide displacement. Potency, µM (doses to about 114 µM), for inactives: at the highest dose activity change, negative = inhibition, actives largely listed as inhibitors. hit rate 4.4% among 360,000; note: % is set by controls: 0 for no effect and ±100 for the full control effect; nearly all actives have a fitted effect of over 60% in size
# Target sequence (Q9UIF8 whole entry, looked up): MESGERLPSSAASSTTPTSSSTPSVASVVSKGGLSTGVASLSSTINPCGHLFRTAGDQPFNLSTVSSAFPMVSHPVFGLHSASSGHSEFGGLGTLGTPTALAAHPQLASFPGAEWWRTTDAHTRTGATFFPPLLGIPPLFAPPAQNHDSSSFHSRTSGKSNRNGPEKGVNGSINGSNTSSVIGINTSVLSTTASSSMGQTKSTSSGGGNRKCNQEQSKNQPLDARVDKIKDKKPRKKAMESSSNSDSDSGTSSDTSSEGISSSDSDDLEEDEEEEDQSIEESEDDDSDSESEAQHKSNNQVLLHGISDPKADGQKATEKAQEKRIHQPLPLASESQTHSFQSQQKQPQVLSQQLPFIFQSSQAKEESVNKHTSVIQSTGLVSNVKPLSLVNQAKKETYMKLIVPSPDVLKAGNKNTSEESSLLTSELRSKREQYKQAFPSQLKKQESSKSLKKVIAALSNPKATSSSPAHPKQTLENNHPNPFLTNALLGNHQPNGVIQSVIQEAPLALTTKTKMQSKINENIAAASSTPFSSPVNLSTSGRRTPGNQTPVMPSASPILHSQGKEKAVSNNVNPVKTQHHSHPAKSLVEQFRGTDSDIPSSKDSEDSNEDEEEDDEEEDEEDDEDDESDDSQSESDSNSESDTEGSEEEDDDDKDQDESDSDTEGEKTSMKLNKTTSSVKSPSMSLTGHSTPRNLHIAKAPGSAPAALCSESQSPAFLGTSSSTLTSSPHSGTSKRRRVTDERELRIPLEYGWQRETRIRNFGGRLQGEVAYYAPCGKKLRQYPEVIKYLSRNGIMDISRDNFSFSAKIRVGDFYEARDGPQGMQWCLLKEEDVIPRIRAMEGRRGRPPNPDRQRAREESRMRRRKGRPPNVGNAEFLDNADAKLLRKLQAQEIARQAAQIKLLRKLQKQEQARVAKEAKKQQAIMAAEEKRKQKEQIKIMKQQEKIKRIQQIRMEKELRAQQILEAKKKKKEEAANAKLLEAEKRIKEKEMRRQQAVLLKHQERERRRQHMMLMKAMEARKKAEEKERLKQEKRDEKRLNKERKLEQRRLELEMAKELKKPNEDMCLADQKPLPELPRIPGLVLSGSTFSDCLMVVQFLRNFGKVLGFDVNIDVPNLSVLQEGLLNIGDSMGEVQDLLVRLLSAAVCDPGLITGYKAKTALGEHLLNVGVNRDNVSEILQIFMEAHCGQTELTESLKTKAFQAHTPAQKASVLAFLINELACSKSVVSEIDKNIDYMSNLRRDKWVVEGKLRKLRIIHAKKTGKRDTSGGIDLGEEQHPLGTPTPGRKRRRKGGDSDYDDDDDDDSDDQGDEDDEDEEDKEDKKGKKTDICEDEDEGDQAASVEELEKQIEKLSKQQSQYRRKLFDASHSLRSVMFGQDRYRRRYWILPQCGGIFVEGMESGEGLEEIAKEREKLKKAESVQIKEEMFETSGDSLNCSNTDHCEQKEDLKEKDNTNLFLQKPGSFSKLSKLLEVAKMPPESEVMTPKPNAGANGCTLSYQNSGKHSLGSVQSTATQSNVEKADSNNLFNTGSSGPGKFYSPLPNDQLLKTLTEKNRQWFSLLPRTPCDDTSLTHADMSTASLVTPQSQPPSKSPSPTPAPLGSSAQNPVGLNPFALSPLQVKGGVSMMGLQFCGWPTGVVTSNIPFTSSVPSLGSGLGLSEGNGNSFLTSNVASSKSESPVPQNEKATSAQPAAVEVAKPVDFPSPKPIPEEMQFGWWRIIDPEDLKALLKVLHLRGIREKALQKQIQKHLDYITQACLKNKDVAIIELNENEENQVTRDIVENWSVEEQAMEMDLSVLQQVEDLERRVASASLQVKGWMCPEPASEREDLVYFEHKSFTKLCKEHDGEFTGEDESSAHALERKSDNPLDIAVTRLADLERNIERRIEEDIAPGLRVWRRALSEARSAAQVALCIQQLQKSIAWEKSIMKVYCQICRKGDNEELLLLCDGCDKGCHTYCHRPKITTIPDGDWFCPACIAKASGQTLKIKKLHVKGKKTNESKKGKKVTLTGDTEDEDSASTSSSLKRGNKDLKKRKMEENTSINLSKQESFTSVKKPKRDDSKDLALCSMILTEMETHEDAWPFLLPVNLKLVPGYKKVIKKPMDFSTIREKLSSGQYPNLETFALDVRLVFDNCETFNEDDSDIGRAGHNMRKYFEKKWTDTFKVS
#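 BAZ2B 50 nM plus b-H3(5-23)K14Ac 50 nM, PBS pH 7.4/0.01% Tween-20, 30 min RT; compound added (max 110 uM), 30 min RT; streptavidin donor/Ni-chelate acceptor beads 10 ug/mL final, 20 min dark; AlphaScreen read.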
# G9a block – blocks human histone lysine methyltransferase G9a; Q96KQ7; hit rate 8.8% among 350,000; AID 504332; G9a H3K9 monomethylation, AlphaScreen, 2 h; Potency, µM (top dose mostly 102 µM), inactives show at the highest dose activity, negative = inhibition, actives largely listed as inhibitors; note: % is set by controls: 0 for no effect and ±100 for the full control effect; nearly all actives have a fitted effect of over 75% in size
#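 Readings reflect AlphaScreen signal from monomethyl-H3K9 antibody detection. HMT at 20 nM; substrate b-H3K9 500 nM; cofactor SAM 20 uM; 2 h RT reaction; compounds tested as titrations in qHTS with 15 min preincubation.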
# * hit, by the source's call; ? = inconclusive; . = not tested or not shown; [ ] = remark or other dose. Calls come from the whole dose curve; as a rule, active = well fitted curve in the direction sought with a large enough effect; inconclusive = small, poorly fitted or top-dose-only effect, or another doubt; inactive = no such curve, though single readings can be large; an effect the other way counts as inactive or inconclusive. Potency is the fitted concentration of half-maximal effect.
SMILES,GLS inhibitor,HP1b binding inh,JMJD2A Tudor inh,L3MBTL1 inh,BAZ2B block,G9a block
CC(C)(C)c1ccc(/C=C/C(=O)Nc2ccc(S(N)(=O)=O)cc2)cc1,-5%,32%,-23%,.,-3%,?
O=[N+]([O-])c1ccc(/C=N/N=C/c2ccc([N+](=O)[O-])o2)o1,62%,10%,-23%,?,-35%,?
COc1ccc(C(c2c(O)nc(SC)n(C)c2=O)c2c(O)nc(SC)n(C)c2=O)cc1O,-1%,47%,-4%,16%,-15%,16µM*
CCN1CCOC(=O)C1CC(=O)Nc1ccc(C(C)=O)cc1 (stereo not given),0%,12%,-3%,.,?,3.2µM*
CC(C)OCCCNC(=O)C(=O)Nc1c2c(nn1-c1ccccc1)CS(=O)(=O)C2,-17%,34%,-17%,.,-29%,?
COc1cc(/C=C/C(=O)OCC(=O)c2ccc(OC(F)F)cc2)ccc1O,11µM*,4%,-29%,0%,.,.
Nc1ccc(N2CCN(c3cccc(Cl)c3)CC2)cc1,53%,?,45µM*,-26%,35µM*,4µM*
O=C(Cc1cccs1)N1CCN(c2ccc([N+](=O)[O-])cc2)CC1,-1%,5%,-28%,.,56µM*,?
CCc1cc2c3c(c1)C(C)CC(C)(C)N3C(=O)/C2=C1\SC(=O)NC1=O (stereo not given),0%,?,50µM*,?,?,25µM*
O=C(N/N=C\c1ccc(O)c([N+](=O)[O-])c1)C1COc2ccccc2O1 (stereo not given),-1%,15%[57 µM],-6%,-14%,-19%,.
COc1ccc(CCC(=O)Nc2cc([N+](=O)[O-])ccc2OC)cc1,6%,15%,-18%,-8%,-23%,-5%
COc1ccc(NC(=O)c2ccc(-c3cccc(Cl)c3C)o2)cc1,2%,-2%,-7%,.,-9%,-28%[59 µM]
Cc1ccc2c(c1)C(=O)C(=O)N2CCCOc1ccccc1C,3%,?,40µM*,6%,-17%,-38%
COc1ccc(OC)c(NC(=O)c2csnn2)c1,-5%,-12%,?,.,?,14µM*
COc1ccc(CC(=O)Oc2ccc(Cl)cc2Br)cc1S(=O)(=O)N1CCOCC1,49%,22%,-25%,4%,-6%,?
C=CCn1c(-c2ccccc2)n[nH]c1=S,?,-12%,?,36%,46%,61%[59 µM]
O=C(O)CSC1=NC(=Nc2cccc(Cl)c2)C2(CCCCC2)N1c1ccccc1,11%,?,45µM*,4%,-32%,3.5µM*
O=C(c1cnccn1)N1CCC2(CC1)CN(Cc1cc(C(F)(F)F)cc(C(F)(F)F)c1)C2,.,.,.,.,.,7%[12.7 µM]
CCOC(=O)c1c(C)n(-c2ccccc2)c2ccc(OC(=O)c3ccc(OCC)c(OCC)c3)cc12,15%,70%,-33%,.,-12%,-14%[59 µM]
O=C(Nc1cccc(-c2nn3c(=O)cc(N4CCNCC4)nc3s2)c1)c1ccncc1,.,.,-27%,.,.,.
CCCCNCCOCCOc1ccc(F)cc1,-5%,?,5µM*,8%,79µM*,11µM*
N#C/C(=N\Nc1cccc(C(F)(F)F)c1)C(=O)c1csc(-c2cccnc2)n1,?,3%,?,?,28µM*,?
CC1CCCN(CCC(=O)c2ccc(Br)cc2)C1 (stereo not given),-13%,19%,-16%,0%,5%,?
C[C@H](NC(=O)[C@@H]1Cc2ccccc2CN1)C(=O)NC1CCCC1,-1%,35%,-5%,.,-38%,79µM*
COc1ccc(N=Nc2nc(-c3ccccc3)c(-c3ccccc3)[nH]2)cc1,20%,28µM*,8.9µM*,16µM*,8.9µM*,16µM*
SMILES,GLS inhibitor,HP1b binding inh,JMJD2A Tudor inh,L3MBTL1 inh,BAZ2B block,G9a block
NC(=O)CC(NC(=O)c1ccc(Br)cc1)c1ccc(N2CCCCCC2)c([N+](=O)[O-])c1 (stereo not given),2%,-24%,?,-20%,?,45µM*
COC(=O)COc1ccccc1C(N)=O,.,44%,14%,.,8%,20%
COc1cc(OC)cc(C(=O)OCC(=O)Nc2ccc(N3CCCCC3)cc2)c1,16%,30%,0%,.,-6%,10µM*
CC1CC(C)(C)CC2(C1)NC(=S)N(c1ccccc1)N2 (stereo not given),12%,40%,-21%,.,-10%,28µM*
Cc1ccc(NC(=O)c2ccco2)c(NC(=O)c2ccccc2C)c1,-1%,32%,50µM*,.,-2%,16%
CC(C)C(=O)NC(c1ccc([N+](=O)[O-])cc1)c1c(O)ccc2ccccc12 (stereo not given),-5%,5%,-34%,-1%,-7%,?
CCCCCCN1C=CC=C/C1=C\C=C(C#N)C#N,8%,-31%,?,?,35µM*,-48%[12.7 µM]
O=c1/c(=C/c2cn(-c3ccccc3)nc2-c2ccc(F)cc2)sc2nc3ccccc3n12,.,.,.,0%,2%,-1%[59 µM]
O=C(Nc1ccc(F)cc1F)c1ccc2ncsc2c1,-1%,33%,4%,.,-1%,15%[59 µM]
O=C(C1CCN(S(=O)(=O)c2ccccc2)CC1)N1CCN(Cc2ccc3c(c2)OCO3)CC1,6%,-2%,-18%,.,-1%,88%
COC(=O)c1c(Oc2ccc(Br)cc2)nnc(-c2ccccc2)c1-c1ccccc1,-1%,45%,-13%,.,-18%,1%[59 µM]
CCOC(=O)C(=O)NCc1ccc(/C=C2/N=C(C)C(C(=O)OCC)=C2O)o1,51%,2%,-13%,?,-7%,.
CCN(Cc1ccccc1)C(=O)CCS(=O)(=O)c1cc(Br)cc2c1N(C(=O)C1CC1)CC2,0%,3%,-14%,.,-33%,-17%[59 µM]
Cc1ccc(C)c(NC(=O)CCC(=O)N/N=C/c2cccnc2)c1,-18%,49%,-1%,.,-6%,18%[0.501 µM]
CCOc1ccc(N(CC)S(=O)(=O)c2cc(Br)cc3c2N(C(C)=O)C(C)C3)cc1 (stereo not given),-1%,4%,-25%,.,-23%,1.4µM*
CC1CCN(S(=O)(=O)c2ccc(N/N=C(/C#N)C(N)=O)cc2)CC1,-6%,-18%,-15%,-12%,-30%,6%[2.33 µM]
C/C(CC(=O)NC1CCCCC1)=N\NC(=O)c1ccccc1C,-6%,30%,7%,.,-13%,40µM*
CC(=O)C1=C(O)C(=O)N(c2ccc(S(=O)(=O)Nc3nccs3)cc2)C1c1ccc([N+](=O)[O-])cc1 (stereo not given),0%,-10%,-28%,.,?,79µM*
Cc1[nH]n(-c2ccccc2)c(=O)c1C(C[N+](=O)[O-])c1ccc(Cl)cc1 (stereo not given),?,7%,?,-11%,?,?
COc1cc(/C=N/Nc2ccc(Cl)c(C(=O)O)c2)ccc1OCC(=O)N1C(C)CCCC1C (stereo not given),?,28%,-11%,-20%,-23%,50µM*
